Activity calls are given as the source filed them.
Tests used:
[1] = tested on: Human papillomavirus type 1a protein E7 (residues 44-93); assay: HPV1a E7 fragment binders on microarrays, primary screen, biochemical, small-molecule microarray, residues 44-93, 635 nm fluorescence (AID 1108); details: small-molecule microarray binding, fluorescence 635 nm; higher = more signal;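 also: E7 fragment applied at 1 µg/mL in TBST for 1 h at 4 C; score combines spot fluorescence with its signal to noise ratio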
[2] = modulators of HCV replicon luciferase signal, primary screen, HCV replication inhibitor project, Huh7 cells, luciferase reporter (AID 1109); details: 48 h, higher = more signal;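 also: huh7 hepatoma cells harbouring a luciferase neomycin HCV replicon reporter; luciferase luminescence as measure of HCV replicon replication; test concentration not given here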
[3] = target: Left-right determination factor 2 (Homo sapiens) (UniProt O00292); assay: LEFTY2 binders on small-molecule microarrays, primary screen, biochemical, small-molecule microarray, 635 nm fluorescence scan (AID 1110); details: LEFTY2 binding, higher = more signal
[4] = target: Calmodulin-1 (Homo sapiens) (UniProt P0DP23); assay: CALM1 binders on microarrays, EGTA buffer, profiling panel, biochemical, small-molecule microarray, Cy5-labelled CALM1 (AID 1111); details: Cy5-CALM1 binding fluorescence, higher = more signal;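 also: labelled calmodulin applied in Tris saline Tween buffer holding calcium plus EGTA and DTT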
[5] = target: Calmodulin-1 (Homo sapiens) (UniProt P0DP23); assay: calcium-bound CALM1 binders on microarrays, profiling panel, artefact control for SMM control-protein annotation, biochemical, small-molecule microarray, Cy5-labelled CALM1, plus calcium (AID 1112); details: Cy5-CALM1 binding fluorescence, higher = more signal;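 also: score merges spot fluorescence with signal to noise from triplicate slides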
[6] = small-molecule microarray binders of probe aWnt5a, primary screen, biochemical, biotinylated probe, 635/667 nm fluorescence (AID 1113); details: higher = more signal;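 also: score merges 667 nm fluorescence intensity with signal-to-noise per printed feature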
[7] = small-molecule microarray binders of probe aShh, primary screen, biochemical, biotinylated probe, 635/667 nm fluorescence (AID 1114); details: higher = more signal;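 also: probe is biotin-labelled aShh protein from a stem cell growth factor screen; measures binding of labelled protein to compounds printed on the slide; score merges feature fluorescence at 667 nm with signal-to-noise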
[8] = small-molecule microarray binders of probe aNog, primary screen, biochemical, biotinylated probe, 635/667 nm fluorescence (AID 1115); details: higher = more signal;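 also: probe is biotinylated aNog protein used at 0.15 µg/mL for 1 h at 4 C; z-score combines 667 nm fluorescence of each spot with its signal to noise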
[9] = target: Torsin-1A-interacting protein 1 (Homo sapiens) (UniProt Q5JTV8); assay: LAP1 binders from COS7 cell lysate, primary screen, small-molecule microarray, 635/667 nm fluorescence (AID 1116); details: COS7-hLAP1 lysate binding, 635 nm fluorescence, higher = more signal
[10] = target: Alpha-bungarotoxin (Bungarus multicinctus) (UniProt P60615); assay: alpha-bungarotoxin binders on microarray, profiling panel, artefact control for SMM control protein annotation, biochemical, small-molecule microarray, Alexa647 label, 635/667 nm fluorescence (AID 1117); details: alpha-BTX-A647 binding fluorescence, higher = more signal
Albumin (Bos taurus) = Albumin (Bos taurus) (UniProt P02769); assay: bovine serum albumin binders on microarray, profiling panel, artefact control for SMM control protein annotation, biochemical, small-molecule microarray, Alexa647 label, 635/667 nm fluorescence (AID 1118); details: BSA-A647 binding, fluorescence 635 nm, higher = more signal;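 also: score merges 667 nm emission intensity and signal-to-noise per printed compound spot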
[11] = small-molecule microarray binders of probe aXIP, primary screen, biochemical, NeuroSMM set, 635/667 nm fluorescence (AID 1119); details: higher = more signal, called active from +8 up or from −8 down;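 also: probe is the protein aXip251-270 applied at 1 µg/mL to compound-printed slides; binding of probe to printed compounds measured as 667 nm fluorescence plus signal to noise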
[12] = small-molecule binders of probe aNOTCH3, primary screen, biochemical, small-molecule microarray, 635/667 nm fluorescence (AID 1120); details: higher = more signal;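 also: probe is a biotin-tagged antibody raised against NOTCH3 rather than NOTCH3 protein; score merges spot fluorescence near 667 nm with spot signal to noise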
[13] = small-molecule binders of probe aNOTCH2, primary screen, biochemical, small-molecule microarray, 635/667 nm fluorescence (AID 1121); details: higher = more signal;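 also: score merges feature fluorescence read at 667 nm with its signal to noise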
[14] = target: Carbonic anhydrase 2 (Homo sapiens) (UniProt P00918); assay: CAII small-molecule binders, profiling panel, biochemical, small-molecule microarray, Alexa647-labelled CAII (AID 1122); details: CAII-A647 binding fluorescence, higher = more signal
[15] = COS7 lysate on small-molecule microarray, probe aHis, 635 nm (AID 1123); details: COS7 cell lysate, fluorescence, higher = more signal;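 also: z-score combines 667nm fluorescence intensity with signal-to-noise per printed compound spot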
[16] = compound binding in COS7 lysate, probe aLAP1, primary screen, cell lysate, small-molecule microarray (AID 1124); details: probe aLAP1, fluorescence, higher = more signal;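 also: lysate comes from COS7 cells expressing LAP1 and is applied at 0.3 µg/mL; score merges spot fluorescence near 667 nm with signal-to-noise over triplicate slides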
Sam68 (KHDRBS1) = assay: Sam68 small-molecule binders, primary screen, biochemical, small-molecule microarray, 635 nm fluorescence (AID 1125); details: small-molecule microarray binding, higher = more signal;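 also: score merges 667 nm channel intensity with signal to noise over triplicate slides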
[17] = tested on: Chordin-like protein 2 (CHRDL2); assay: CHRDL2 small-molecule binders, primary screen, biochemical, small-molecule microarray, 635 nm fluorescence (AID 1126); details: small-molecule microarray binding, fluorescence 635 nm; higher = more signal;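 also: printed compound slides probed with Chrdl2 protein at 4 µg/mL for 1 h at 4 C; score merges 667 nm emission intensity with signal to noise over three replicate slides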
[18] = target: Concanavalin-A (Canavalia ensiformis) (UniProt P02866); assay: ConA small-molecule binders, primary screen, artefact control for SMM control protein annotation, biochemical, small-molecule microarray, Alexa647 label, 635 nm (AID 1127); details: ConA-A647 binding fluorescence, higher = more signal;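 also: z combines 667 nm emission intensity with signal-to-noise across three replicate slides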
Sequence of Concanavalin-A (Canavalia ensiformis) (P02866 whole entry, looked up): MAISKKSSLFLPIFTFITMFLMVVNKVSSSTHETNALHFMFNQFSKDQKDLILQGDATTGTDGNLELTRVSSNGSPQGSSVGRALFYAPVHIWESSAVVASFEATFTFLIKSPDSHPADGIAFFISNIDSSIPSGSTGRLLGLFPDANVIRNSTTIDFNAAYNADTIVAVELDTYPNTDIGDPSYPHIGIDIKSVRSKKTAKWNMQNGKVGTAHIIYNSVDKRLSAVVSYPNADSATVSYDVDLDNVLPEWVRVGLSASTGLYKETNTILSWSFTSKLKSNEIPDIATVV

Sequence of Alpha-bungarotoxin (Bungarus multicinctus) (P60615 whole entry, looked up): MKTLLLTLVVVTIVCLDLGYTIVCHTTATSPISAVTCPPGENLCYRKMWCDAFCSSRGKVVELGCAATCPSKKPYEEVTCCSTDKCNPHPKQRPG
Sequence of Torsin-1A-interacting protein 1 (Homo sapiens) (Q5JTV8 whole entry, looked up): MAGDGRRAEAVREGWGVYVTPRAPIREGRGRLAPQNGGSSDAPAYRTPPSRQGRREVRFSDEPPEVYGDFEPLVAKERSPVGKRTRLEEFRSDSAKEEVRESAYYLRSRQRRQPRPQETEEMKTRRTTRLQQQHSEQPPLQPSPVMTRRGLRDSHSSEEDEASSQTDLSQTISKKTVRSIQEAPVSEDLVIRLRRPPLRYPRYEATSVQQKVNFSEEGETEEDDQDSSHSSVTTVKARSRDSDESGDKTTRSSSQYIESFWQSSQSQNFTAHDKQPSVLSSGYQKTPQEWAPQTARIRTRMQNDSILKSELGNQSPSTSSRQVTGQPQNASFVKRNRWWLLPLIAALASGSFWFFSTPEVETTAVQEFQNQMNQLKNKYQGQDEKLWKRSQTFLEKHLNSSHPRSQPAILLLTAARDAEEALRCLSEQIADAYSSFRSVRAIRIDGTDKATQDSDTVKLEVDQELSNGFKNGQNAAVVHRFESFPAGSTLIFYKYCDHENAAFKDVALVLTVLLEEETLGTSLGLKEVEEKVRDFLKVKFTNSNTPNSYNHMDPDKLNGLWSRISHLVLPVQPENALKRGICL
Sequence of Left-right determination factor 2 (Homo sapiens) (O00292 whole entry, looked up): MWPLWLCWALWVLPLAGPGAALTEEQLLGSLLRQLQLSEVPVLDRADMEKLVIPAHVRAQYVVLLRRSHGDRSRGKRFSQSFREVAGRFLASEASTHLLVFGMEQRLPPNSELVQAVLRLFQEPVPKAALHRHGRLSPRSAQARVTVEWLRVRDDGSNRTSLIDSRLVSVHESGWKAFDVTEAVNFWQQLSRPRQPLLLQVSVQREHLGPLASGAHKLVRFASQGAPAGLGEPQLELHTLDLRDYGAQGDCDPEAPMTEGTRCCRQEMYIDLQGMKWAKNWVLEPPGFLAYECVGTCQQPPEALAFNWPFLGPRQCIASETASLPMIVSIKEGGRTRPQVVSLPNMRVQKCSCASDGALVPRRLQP
Sequence of Albumin (Bos taurus) (P02769 whole entry, looked up): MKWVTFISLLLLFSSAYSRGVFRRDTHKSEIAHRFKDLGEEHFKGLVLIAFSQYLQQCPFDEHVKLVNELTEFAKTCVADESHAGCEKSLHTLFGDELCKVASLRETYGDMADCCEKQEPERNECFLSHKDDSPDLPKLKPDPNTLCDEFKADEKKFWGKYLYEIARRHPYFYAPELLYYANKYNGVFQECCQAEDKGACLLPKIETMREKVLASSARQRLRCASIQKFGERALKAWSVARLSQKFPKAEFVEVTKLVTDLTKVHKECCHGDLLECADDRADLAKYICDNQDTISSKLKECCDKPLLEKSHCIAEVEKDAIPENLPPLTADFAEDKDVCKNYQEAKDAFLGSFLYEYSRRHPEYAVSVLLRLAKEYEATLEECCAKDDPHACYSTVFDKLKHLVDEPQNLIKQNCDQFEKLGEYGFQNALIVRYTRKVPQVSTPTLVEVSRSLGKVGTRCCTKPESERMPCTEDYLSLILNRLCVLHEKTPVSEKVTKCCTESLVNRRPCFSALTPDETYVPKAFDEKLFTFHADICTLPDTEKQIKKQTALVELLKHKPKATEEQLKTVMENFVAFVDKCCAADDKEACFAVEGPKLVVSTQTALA

Row | SMILES | composite z-score [1] | z-score [2] | composite z-score [3] | composite z-score [4] | composite z-score [5] | composite z-score [6] | composite z-score [7] | composite z-score [8] | composite z-score [9] | composite z-score [10] | composite z-score (Albumin (Bos taurus)) | composite Z-score [11] | composite z-score [12] | composite z-score [13] | composite z-score [14] | composite z-score [15] | composite z-score [16] | composite z-score (Sam68 (KHDRBS1)) | composite z-score [17] | composite z-score [18]
1 | CC(C)(C)OC(=O)CC[C@]1(C(=O)N2CCOCC2)N=C(c2ccc(OCCCO)cc2)O[C@H]1c1ccccc1CN=[N+]=[N-] | 1.36 | -0.229 | -0.457 | 1.27 | 0.15 | -0.0221 | -0.141 | 1.92 | 2.38 | 1.68 | 0.508 | 0.341 (inactive) | 0.116 | -0.0219 | 0.745 | 3.11 | 0.519 | 1.31 | -0.227 | 0.977
2 | CC(C)C[C@@H]1NC(=O)[C@@]23C(=O)N[C@@H](Cc4ccccc4)C2[C@H](C)[C@@]2(C)O[C@H]2C3/C=C/C/C=C\CNC(=O)[C@@H](CC(C)C)NC1=O (stereo not given in full) | 0.741 | 0.052 | 0.567 | -0.475 | -0.674 | -0.101 | -0.238 | -0.35 | 0.403 | 0.322 | 0.757 | 0.183 (inactive) | -0.0311 | -0.167 | 0.599 | 0.925 | 0.285 | 1.3 | 0.732 | -1.14
3 | COc1cc2c(cc1O)C(c1ccc(CN3CCCC3)cc1)N(Cc1ccc([N+](=O)[O-])o1)CC2 (stereo not given) | -1.17 | -1.05 | 0.313 | 0.383 | 0.958 | -0.167 | -0.193 | 0.0692 | 1.12 | 0.951 | 0.847 | 0.27 (inactive) | 0.0469 | -0.0959 | 0.91 | 0.542 | 0.774 | -0.768 | -0.881 | 0.387
4 | CC(C)C[C@H]1NC(=O)[C@@]23C(=O)N[C@@H](Cc4ccccc4)C2[C@H](C)[C@@]2(C)O[C@H]2C3/C=C/C/C=C\CNC(=O)[C@@H]2CCCN2C1=O (stereo not given in full) | 0.612 | -0.0034 | 0.459 | -0.0621 | -0.576 | -0.0704 | 0.111 | 0.283 | 0.268 | 0.288 | 0.773 | 0.119 (inactive) | 0.0694 | -0.176 | 0.725 | 1.23 | 0.145 | 0.975 | 0.293 | 0.276
5 | CC(C)C[C@@H]1NC(=O)[C@@H]2C[C@H](C(=O)O)[C@H](c3ccc(O)cc3)N2C1=O | 0.309 | -0.836 | 0.695 | 1.31 | 0.192 | -0.0512 | 0.0611 | 0.116 | 1.22 | 1.64 | -1.01 | 0.102 (inactive) | 0.0488 | -0.106 | 0.558 | 0.68 | 0.186 | 1.31 | 1.15 | 1.21

Source: PubChem BioAssay
